Screening results: PubChem, Sanford-Burnham Center for Chemical Genomics
An excerpt weighted towards active compounds, which were near 2% of everything screened.
PfGluPho inh: PfG6PD enzyme inhibitors, primary screen, biochemical, fluorescence intensity, uHTS. 0.78% of 350,000 active. glucose-6-phosphate dehydrogenase-6-phosphogluconolactonase (Plasmodium falciparum 3D7). PfGluPho enzyme, NADPH resazurin-diaphorase fluorescence. inhibition, % at 20 µM;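 active = inhibition reaching at least a set limit at 20 µM in the primary screen, cut at about 59% in these data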;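 note: 0% = DMSO wells with substrate and 100% = DMSO wells lacking glucose-6-phosphate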
NPR2 activator: human GC-B receptor activators, primary screen, HEK293 GC-B cells, cGMP TR-FRET, EC30 CNP; Atrial natriuretic peptide receptor 2 (Homo sapiens), P20594; AID 1920062, 2024; 0% at EC30 CNP, 100% saturating CNP; 0.11% of 370,000 active; activation, % at 10 µM;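 active = activation at 10 µM reaching about 35% in either raw or pattern-adjusted values, limit read from the data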
GC-A act: GC-A stimulated cGMP production enhancers – HEK293 GC-A cells, cGMP TR-FRET, EC30 ANP, primary screen; activation, % at 10 µM; Atrial natriuretic peptide receptor 1 (Homo sapiens), P16066; 0.14% of 370,000 active; AID 1671463, 2021; 0% at EC30 ANP, 100% saturating ANP; in the data active = activation above about 40%
Neddyl block: inhibitors of cullin neddylation, primary screen, biochemical, TR-FRET, uHTS, NAE and Ubc12; NEDD8-conjugating enzyme Ubc12 (Homo sapiens) + NEDD8-activating enzyme E1 regulatory …; inhibition, % at 25 µM; 0.58% of 360,000 active; AID 651699, 2012; in the data active = inhibition above about 36%
A3A deaminase: APOBEC3A ssDNA deaminase inhibitors, primary screen, selectivity assay for APOBEC3G inhibitor project, biochemical, FAM/TAMRA oligo cleavage fluorescence; DNA dC->dU-editing enzyme APOBEC-3A (Homo sapiens), P31941; 0.41% of 330,000 active; inhibition, % at 20 µM; recombinant A3A, FAM/TAMRA ssDNA deamination fluorescence;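 active = at least 40% inhibition at 20 µM here, with at most 30% in a related deaminase screen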;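 note: plate controls were A3A with DMSO for no effect and wells lacking A3A enzyme for full effect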
Target sequence (P31941 whole entry, looked up): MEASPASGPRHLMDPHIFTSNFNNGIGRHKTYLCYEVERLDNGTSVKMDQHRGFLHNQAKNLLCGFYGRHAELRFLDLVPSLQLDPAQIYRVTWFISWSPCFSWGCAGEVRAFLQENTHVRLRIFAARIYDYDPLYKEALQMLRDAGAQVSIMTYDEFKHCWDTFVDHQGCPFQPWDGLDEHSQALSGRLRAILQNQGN
A3G deaminase: APOBEC3G DNA deaminase inhibitors, primary screen, biochemical, fluorescence, single-stranded DNA substrate, uHTS; inhibition, % at 20 µM; 0.28% of 330,000 active; AID 493012, 2011; recombinant A3G, ssDNA deamination FAM/TAMRA fluorescence; DNA dC->dU-editing enzyme APOBEC-3G (Homo sapiens), Q9HC16;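 active = inhibition of at least 40% at 20 µM, with no more than 30% in the related APOBEC3A deaminase screen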;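 note: plate controls were DMSO wells with A3G for no effect and wells lacking A3G enzyme for full effect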
Target sequence (Q9HC16 whole entry, looked up): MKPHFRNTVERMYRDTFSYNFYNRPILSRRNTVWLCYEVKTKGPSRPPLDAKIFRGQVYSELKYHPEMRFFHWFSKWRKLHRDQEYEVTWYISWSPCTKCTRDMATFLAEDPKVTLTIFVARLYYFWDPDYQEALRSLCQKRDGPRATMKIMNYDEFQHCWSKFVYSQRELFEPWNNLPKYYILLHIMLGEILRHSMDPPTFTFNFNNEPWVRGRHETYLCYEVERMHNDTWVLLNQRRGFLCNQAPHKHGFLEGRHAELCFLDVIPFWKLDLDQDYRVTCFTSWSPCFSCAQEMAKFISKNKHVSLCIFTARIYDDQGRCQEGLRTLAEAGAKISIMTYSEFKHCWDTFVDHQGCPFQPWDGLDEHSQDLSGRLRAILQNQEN
A3A conf: APOBEC3A deaminase inhibitors, retest, confirmation, selectivity assay for APOBEC3G inhibitor project, biochemical, single concentration, fluorescence readout. shares compounds with A3A deaminase. recombinant A3A, ssDNA deaminase UDG fluorescence assay. inhibition, % at 20 µM. 63% of 1,400 active;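 active = inhibition reaching a set limit, 80% of the first screen's cutoff, at 20 µM in any replicate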;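 note: plate controls were DMSO wells with A3A for no effect and wells lacking A3A enzyme for full effect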
UDG A3A counter: E. coli UDG inhibitors, confirmation, counter-screen for APOBEC3A inhibitor project, biochemical, single concentration, fluorescence, FAM/TAMRA oligo; shares compounds with A3A deaminase; UDG counterscreen, FAM/TAMRA uracil oligo fluorescence; inhibition, % at 20 µM; 1,000 tested, under 10 active; call rule not given here
* = called active by the depositor; / = no result given.

SMILES | PfGluPho inh | NPR2 activator | GC-A act | Neddyl block | A3A deaminase | A3G deaminase | A3A conf | UDG A3A counter
C=CCN1C(=O)[C@@H](CC(=O)NCCCN2CCCC2=O)[C@]2(C(=O)OC)CCCCC=C12 | / | 3 | 3 | / | / | / | / | /
COC(=O)C1CN(Cc2ccc(F)cc2)CCS(=O)(=O)N1Cc1cn(Cc2ccc(Cl)cc2)nn1 (configuration not stated) | / | -10 | -4 | / | / | / | / | /
CCn1c(SCC(=O)N2CCN(c3ccc(Cl)cc3)CC2)nc2ccccc2c1=O | 4 | 0 | -1 | 3 | 44* | 18 | 66* | -1
COc1ccc(S(=O)(=O)/N=C2/NC(=O)/C(=C/c3ccco3)S2)cc1 | -4 | 3 | 1 | -11 | 46* | 21 | 24* | -5
COc1ccc2[nH]c(=O)c(-c3nnn(-c4ccc(F)cc4)n3)cc2c1 | 24 | -1 | -1 | 16 | 7 | 3 | / | /
COC(=O)[C@]12C[C@H](CC(=O)NCc3ccc(C)o3)C(=O)N(Cc3ccco3)C1=C[C@H](C(C)(C)C)O[C@@H]2C | / | -20 | -19 | / | / | / | / | /
COc1ccccc1OCC(=O)N1CCN(S(=O)(=O)c2ccc(Cl)cc2)CC1 | -18 | 2 | -3 | 8 | 53* | 5 | 1 | /
CC(=O)Nc1ccc(Nc2nnc(-c3ccc(C)c(S(N)(=O)=O)c3)c3ccccc23)cc1 | 10 | 2 | 5 | -3 | 61* | -9 | -1 | -2
Cc1ccc(/C=C2/C(=O)ON=C2c2ccccc2)o1 | 22 | 33 | 39 | -3 | 0 | 1 | / | /
O=C(NN=Cc1ccccc1C(F)(F)F)c1cc(-c2ccc(Cl)cc2)n[nH]1 | / | 9 | 2 | / | / | / | / | /
Clc1ccccc1Cn1ccc2ccc(-c3ccc4ccn(Cc5ccccc5Cl)c4c3)cc21 | / | -1 | 5 | / | / | / | / | /
CC(C)(C)OC(=O)NCc1cc(F)ccc1/C=C/S(=O)(=O)NCc1ccccc1 | / | -3 | -4 | / | / | / | / | /
CC(=O)OCCCCCCCCCCC[N+]1(C)CCCCC1 | 21 | 1 | 1 | 0 | 79* | 20 | 73* | 2
Cc1cc(C=O)c(C)n1-c1cc(C(=O)O)cc(C(=O)O)c1 | 4 | -1 | 2 | -1 | 64* | 21 | 64* | 2
CN(C)c1ccc(N=Cc2cccn2C)cc1 | 77* | -8 | -11 | 2 | -3 | 3 | / | /
C=CCN(Cc1ccc2c(c1)OCO2)C(C#CCCCC)C(C)C (configuration not stated) | / | -8 | -2 | / | / | / | / | /
CC(=O)Nc1cccc(-c2nc3ccccc3[nH]2)c1 | 18 | -5 | 4 | 24 | 2 | -4 | / | /
CC(C)NC(=O)C(C)N1CCN(S(=O)(=O)c2ccc3ccccc3c2)CC1 (configuration not stated) | -2 | -5 | 1 | -5 | 57* | 15 | 59* | -1
CCCCC1(CO)C(=O)N(c2ccccc2)N(c2ccccc2)C1=O | 4 | -1 | -3 | 5 | 3 | -4 | / | /
FC(F)(F)c1cccc(Cn2c3[n+](c4ccc(C(F)(F)F)cc42)CCCCC3)c1 | -2 | -9 | -10 | 0 | 49* | 21 | 75* | 4
CCOC(=O)CC[C@H]1CC[C@]2(CCCN(C(=O)C3CCCC3)C2)O1 | / | -11 | 3 | / | / | / | / | /
CS(=O)(=O)c1nc(-c2ccc(Br)cc2)n[nH]1 | -14 | 2 | 1 | 3 | 41* | -11 | 18 | 0
CCn1c(SCC(=O)NC2CCCCC2)nc2ccccc2c1=O | -6 | 0 | 6 | -3 | 63* | 15 | 51* | -3
COC(=O)CSC1=C(C#N)C(c2ccc(C)cc2)C2=C(CCCC2=O)N1 (configuration not stated) | 9 | 7 | 4 | -10 | 0 | -4 | / | /
COc1cccc(-c2ccc3c(c2)[C@@H]2C[C@H]4[C@@H](CN2CC3)[C@H](C)ON4C)c1 | / | -3 | -10 | / | / | / | / | /
SMILES | PfGluPho inh | NPR2 activator | GC-A act | Neddyl block | A3A deaminase | A3G deaminase | A3A conf | UDG A3A counter
Cc1ccc(Cc2c(-c3ccc(F)cc3)nc3ccc(Br)cn23)cc1 | / | 12 | 12 | -307 | / | / | / | /
COc1ccc(C(=O)NCCCN2CCOCC2)cc1 | -12 | 2 | 1 | 10 | 72* | -1 | -9 | -1
O=C(CSc1ncn(-c2ccccc2)n1)Nc1ccc2c(c1)OCO2 | 13 | -1 | 0 | -7 | 46* | 12 | 11 | /
O=S1(=O)Nc2c(ccc3cccnc23)-c2ccccc21 | 31 | / | / | 52* | -13 | 2 | / | /
CCn1c(N2CCN(CC(=O)c3c(C)n(C)c4ccccc34)CC2)nc2c1c(=O)[nH]c(=O)n2C | -7 | -2 | -4 | 2 | 49* | 11 | 20 | /
CC(=O)Nc1ccc(C(=O)NC2CCSc3ccccc32)cc1 (configuration not stated) | 11 | 4 | 2 | -5 | 45* | 4 | -1 | /
CN1CCN(c2ccc(S(=O)(=O)N3CCCCC3)cc2NC(=O)/C=C/c2ccc(OC(F)F)cc2)CC1 | 14 | 1 | -4 | 5 | 29 | -1 | / | /
CN(Cc1ccccc1)C(=O)OCc1cn(Cc2ccccc2)nn1 | / | 2 | 1 | / | / | / | / | /
FC(F)(F)c1cccc(Nc2cc(-c3ccccc3)nc3ncnn23)c1 | -2 | 0 | 0 | -62 | 1 | 1 | / | /
O=S1(=O)c2c(cccc2N2CCSCC2)Oc2ccccc2CN1Cc1cn(Cc2ccccc2C(F)(F)F)nn1 | / | -5 | -3 | / | / | / | / | /
CCOC(=O)Cn1c(=O)n(CC(=O)OCC)c2ccccc21 | -13 | -4 | 1 | -3 | 0 | -4 | / | /
